This note sets out measurements from ChEMBL document CHEMBL2218924, “A broad activity screen in support of a chemogenomic map for kinase signalling research and drug discovery” (Biochem J, 2013).

The target in assay [1] is Tyrosine-protein kinase Lck (Homo sapiens) (UniProt P06239). The conditions noted are these: at 10 µM.
The target is the same in assay [2]. The conditions noted are these: at 1 µM.
The target is the same in assay [3]. The following applies: at 10 µM. This is another data set of the same source.
Assay [4] has as its target Tyrosine-protein kinase Lyn (Homo sapiens) (UniProt P07948). The following applies: at 1 µM.
For assay [5] the target is unchanged. The following applies: at 10 µM.
Assay [6] concerns the target Mitogen-activated protein kinase 3 (Homo sapiens) (UniProt P27361). The following applies: at 1 µM.
The target is the same in assay [7]. The following applies: at 10 µM.
Assay [8] concerns the target Mitogen-activated protein kinase 1 (Homo sapiens) (UniProt P28482). The following applies: at 10 µM.
Assay [9] concerns the target MAP kinase-activated protein kinase 2 (Homo sapiens) (UniProt P49137). The following applies: at 1 µM.
For assay [10] the target is unchanged. The conditions noted are these: at 10 µM.
Assay [11] concerns the target MAP kinase-activated protein kinase 3 (Homo sapiens) (UniProt Q16644). The conditions noted are these: at 10 µM.
For assay [12], the target named is Serine/threonine-protein kinase MARK1 (Homo sapiens) (UniProt Q9P0L2). The conditions noted are these: at 1 µM.
Serine/threonine-protein kinase MARK1 (Homo sapiens), sequence (Q9P0L2 whole entry, looked up): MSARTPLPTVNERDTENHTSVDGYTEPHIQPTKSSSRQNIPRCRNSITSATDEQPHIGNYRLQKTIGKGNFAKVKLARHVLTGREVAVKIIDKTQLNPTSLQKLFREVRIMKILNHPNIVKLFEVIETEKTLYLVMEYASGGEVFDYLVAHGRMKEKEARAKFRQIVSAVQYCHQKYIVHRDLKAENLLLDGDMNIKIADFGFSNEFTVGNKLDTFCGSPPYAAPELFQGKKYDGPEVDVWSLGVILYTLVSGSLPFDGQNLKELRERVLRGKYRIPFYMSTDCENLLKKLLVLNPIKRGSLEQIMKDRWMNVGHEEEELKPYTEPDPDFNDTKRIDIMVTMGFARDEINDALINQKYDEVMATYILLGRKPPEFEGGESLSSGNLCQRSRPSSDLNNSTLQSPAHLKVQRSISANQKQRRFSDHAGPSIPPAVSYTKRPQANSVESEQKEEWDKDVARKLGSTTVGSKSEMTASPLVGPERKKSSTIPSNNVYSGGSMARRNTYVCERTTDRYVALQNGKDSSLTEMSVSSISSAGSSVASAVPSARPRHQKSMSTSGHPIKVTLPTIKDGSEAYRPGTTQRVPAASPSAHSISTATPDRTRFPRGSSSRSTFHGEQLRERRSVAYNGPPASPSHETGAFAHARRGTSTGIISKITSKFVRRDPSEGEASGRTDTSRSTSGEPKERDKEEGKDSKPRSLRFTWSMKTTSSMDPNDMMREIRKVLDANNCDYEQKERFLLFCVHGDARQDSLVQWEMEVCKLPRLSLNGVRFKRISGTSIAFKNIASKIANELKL
Assay [13] shares this target. The conditions noted are these: at 10 µM.
Assay [14] has as its target Dual specificity mitogen-activated protein kinase kinase 1 (Homo sapiens) (UniProt Q02750). The following applies: at 1 µM.
For assay [15] the target is unchanged. The following applies: at 10 µM.
The target in assay [16] is Maternal embryonic leucine zipper kinase (Homo sapiens) (UniProt Q14680). The conditions noted are these: at 1 µM.
Assay [17] shares this target. The conditions noted are these: at 10 µM.
In assay [18] the target is Misshapen-like kinase 1 (Homo sapiens) (UniProt Q8N4C8). The conditions noted are these: at 1 µM.
Misshapen-like kinase 1 (Homo sapiens), sequence (Q8N4C8 whole entry, looked up): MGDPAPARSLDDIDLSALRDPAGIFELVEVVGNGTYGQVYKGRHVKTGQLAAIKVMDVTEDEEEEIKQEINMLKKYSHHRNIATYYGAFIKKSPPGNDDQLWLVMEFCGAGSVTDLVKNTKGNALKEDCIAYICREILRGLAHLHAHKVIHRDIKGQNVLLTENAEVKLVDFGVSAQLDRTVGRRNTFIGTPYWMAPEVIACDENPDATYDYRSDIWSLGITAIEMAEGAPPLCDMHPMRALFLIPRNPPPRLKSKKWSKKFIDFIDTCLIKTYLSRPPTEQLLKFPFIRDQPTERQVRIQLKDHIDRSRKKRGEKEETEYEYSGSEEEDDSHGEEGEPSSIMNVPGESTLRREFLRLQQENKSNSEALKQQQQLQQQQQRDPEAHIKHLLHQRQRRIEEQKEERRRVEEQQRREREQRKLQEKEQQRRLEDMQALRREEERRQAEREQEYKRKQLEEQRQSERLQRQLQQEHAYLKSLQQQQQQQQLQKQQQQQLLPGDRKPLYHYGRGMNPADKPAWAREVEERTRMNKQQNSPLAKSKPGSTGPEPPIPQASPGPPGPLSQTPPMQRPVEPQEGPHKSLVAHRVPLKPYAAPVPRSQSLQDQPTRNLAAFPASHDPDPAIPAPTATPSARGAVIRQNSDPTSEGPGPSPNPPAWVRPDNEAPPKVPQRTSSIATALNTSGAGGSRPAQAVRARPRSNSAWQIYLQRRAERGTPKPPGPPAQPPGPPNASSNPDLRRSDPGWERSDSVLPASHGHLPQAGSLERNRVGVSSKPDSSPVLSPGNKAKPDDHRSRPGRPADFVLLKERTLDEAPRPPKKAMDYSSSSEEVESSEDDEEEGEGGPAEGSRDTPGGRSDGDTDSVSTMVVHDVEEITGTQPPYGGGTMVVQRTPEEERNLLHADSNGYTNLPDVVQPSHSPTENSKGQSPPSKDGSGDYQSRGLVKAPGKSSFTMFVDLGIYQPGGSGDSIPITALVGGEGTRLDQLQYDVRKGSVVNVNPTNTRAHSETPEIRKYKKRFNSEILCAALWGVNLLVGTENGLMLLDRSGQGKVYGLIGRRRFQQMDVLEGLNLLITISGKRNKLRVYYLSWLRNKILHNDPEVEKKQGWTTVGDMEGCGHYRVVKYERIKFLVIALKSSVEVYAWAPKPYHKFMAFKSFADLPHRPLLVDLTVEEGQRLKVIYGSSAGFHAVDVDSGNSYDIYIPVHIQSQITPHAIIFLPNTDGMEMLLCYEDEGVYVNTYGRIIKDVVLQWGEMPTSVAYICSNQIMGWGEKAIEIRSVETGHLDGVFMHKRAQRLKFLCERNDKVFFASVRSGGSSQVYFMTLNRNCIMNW
The target is the same in assay [19]. The conditions noted are these: at 10 µM.
The target in assay [20] is Mitogen-activated protein kinase 1 (Homo sapiens) (UniProt P28482). The conditions noted are these: at 1 µM.
Mitogen-activated protein kinase 1 (Homo sapiens), sequence (P28482 whole entry): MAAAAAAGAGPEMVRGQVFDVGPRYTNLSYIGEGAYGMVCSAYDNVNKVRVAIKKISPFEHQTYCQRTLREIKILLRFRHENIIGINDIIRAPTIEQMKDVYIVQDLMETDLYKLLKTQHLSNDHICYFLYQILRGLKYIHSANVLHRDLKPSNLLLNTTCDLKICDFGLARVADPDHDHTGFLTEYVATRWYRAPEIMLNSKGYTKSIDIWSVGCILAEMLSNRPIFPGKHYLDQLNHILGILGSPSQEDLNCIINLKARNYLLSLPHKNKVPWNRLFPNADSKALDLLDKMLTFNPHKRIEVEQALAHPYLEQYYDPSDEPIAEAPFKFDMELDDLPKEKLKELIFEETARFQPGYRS

Tyrosine-protein kinase Lck (Homo sapiens), sequence (P06239 2-509 limits assumed): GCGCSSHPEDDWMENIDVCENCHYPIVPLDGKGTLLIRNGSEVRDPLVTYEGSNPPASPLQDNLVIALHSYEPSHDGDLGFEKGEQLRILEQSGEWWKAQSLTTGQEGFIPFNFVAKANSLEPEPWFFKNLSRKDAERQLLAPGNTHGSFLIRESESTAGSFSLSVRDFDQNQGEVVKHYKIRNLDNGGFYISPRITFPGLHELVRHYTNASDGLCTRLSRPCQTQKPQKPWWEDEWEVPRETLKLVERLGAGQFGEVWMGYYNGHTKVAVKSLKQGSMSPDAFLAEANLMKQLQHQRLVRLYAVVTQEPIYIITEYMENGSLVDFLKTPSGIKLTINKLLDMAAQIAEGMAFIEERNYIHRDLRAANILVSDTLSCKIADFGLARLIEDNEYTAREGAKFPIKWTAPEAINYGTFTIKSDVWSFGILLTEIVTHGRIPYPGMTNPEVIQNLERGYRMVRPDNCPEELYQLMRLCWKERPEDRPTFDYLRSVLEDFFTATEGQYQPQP
Mitogen-activated protein kinase 3 (Homo sapiens), sequence (P27361 whole entry): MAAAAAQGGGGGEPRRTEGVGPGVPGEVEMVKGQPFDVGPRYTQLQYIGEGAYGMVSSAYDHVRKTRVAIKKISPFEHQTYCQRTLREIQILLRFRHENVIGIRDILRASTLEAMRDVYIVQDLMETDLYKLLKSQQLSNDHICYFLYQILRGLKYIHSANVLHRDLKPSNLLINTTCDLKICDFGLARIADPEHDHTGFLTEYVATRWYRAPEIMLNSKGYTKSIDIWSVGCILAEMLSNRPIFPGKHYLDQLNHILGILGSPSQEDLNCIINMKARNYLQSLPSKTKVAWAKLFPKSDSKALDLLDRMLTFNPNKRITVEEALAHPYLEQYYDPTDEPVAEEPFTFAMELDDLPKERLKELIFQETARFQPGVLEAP
Dual specificity mitogen-activated protein kinase kinase 1 (Homo sapiens), sequence (Q02750 whole entry): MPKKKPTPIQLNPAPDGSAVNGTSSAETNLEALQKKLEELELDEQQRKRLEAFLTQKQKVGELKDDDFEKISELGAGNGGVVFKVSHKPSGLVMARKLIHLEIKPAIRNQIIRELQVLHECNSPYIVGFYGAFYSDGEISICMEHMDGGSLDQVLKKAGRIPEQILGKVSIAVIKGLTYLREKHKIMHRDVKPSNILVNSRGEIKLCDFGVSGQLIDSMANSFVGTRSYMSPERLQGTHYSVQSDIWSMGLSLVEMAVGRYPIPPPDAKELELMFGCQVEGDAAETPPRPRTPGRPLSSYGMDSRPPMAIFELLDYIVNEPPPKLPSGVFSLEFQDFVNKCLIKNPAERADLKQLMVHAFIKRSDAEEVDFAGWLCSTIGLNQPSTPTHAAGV
MAP kinase-activated protein kinase 2 (Homo sapiens), sequence (P49137 whole entry, looked up): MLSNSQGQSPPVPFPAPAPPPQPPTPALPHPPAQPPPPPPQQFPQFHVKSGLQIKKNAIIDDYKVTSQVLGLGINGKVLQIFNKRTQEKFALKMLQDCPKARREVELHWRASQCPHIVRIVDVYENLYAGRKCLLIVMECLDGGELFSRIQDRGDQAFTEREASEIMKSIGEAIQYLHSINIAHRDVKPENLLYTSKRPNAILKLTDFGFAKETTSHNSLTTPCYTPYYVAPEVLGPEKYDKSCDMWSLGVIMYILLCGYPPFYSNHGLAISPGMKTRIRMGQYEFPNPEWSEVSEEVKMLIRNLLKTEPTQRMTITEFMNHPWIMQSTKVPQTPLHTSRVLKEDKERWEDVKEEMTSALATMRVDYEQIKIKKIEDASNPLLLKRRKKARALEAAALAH
Tyrosine-protein kinase Lyn (Homo sapiens), sequence (P07948 2-512 limits assumed): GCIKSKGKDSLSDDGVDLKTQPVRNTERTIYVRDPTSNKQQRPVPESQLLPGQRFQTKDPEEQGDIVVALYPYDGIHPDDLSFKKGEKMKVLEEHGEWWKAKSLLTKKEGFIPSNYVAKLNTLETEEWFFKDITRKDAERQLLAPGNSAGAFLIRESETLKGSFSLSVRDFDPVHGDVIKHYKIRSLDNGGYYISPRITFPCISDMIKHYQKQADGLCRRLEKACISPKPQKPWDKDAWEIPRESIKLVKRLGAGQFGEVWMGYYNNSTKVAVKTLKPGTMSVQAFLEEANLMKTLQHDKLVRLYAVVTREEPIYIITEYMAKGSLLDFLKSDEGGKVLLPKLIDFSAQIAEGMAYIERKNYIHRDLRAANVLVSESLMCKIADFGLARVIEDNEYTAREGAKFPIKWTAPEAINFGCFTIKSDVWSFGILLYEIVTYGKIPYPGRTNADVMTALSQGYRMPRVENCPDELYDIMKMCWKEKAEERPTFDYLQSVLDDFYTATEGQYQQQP

For `O=C1NC(=O)c2c1c1c3ccccc3[nH]c1n1cncc21`, the residual activity in assay [1] was found to be 49%; in [2], 72%; in assay [3] it was 47%; in [4], 57%; in [5], 19%; in assay [6] it was 86%. Also, the residual activity was 90% in assay [7]; 98% in assay [8]; 79% in [9]; 89% in assay [10]; 82% in assay [11]; 25% in assay [12]. The residual activity in assay [13] worked out at 21%; in assay [14], 59%; in assay [15], 67%; in assay [16], 27%; in [17] it was 10%; in assay [18], 77%. The residual activity in assay [19] is 45%.
With `CSc1nc(-c2ccc(F)cc2)c(-c2ccnc(NC(C)c3ccccc3)c2)[nH]1` (stereo not given), the residual activity in assay [1] was determined as 62%; in [3], 37%; in [4] it was 52%; in assay [5], 29%; in [9] it was 79%; in assay [10], 98%. The residual activity in assay [12] turned out to be 94%; in [13], 76%; in assay [16], 88%; in [17] it was 61%; in [19], 59%.
In the case of `CC(C)(C)n1nc(Cc2cccc3ccccc23)c2c(N)ncnc21`, the residual activity in assay [1] worked out at 6%; in assay [2], 44%; in assay [3], 12%; in assay [4], 10%; in [5], 1%; in [6], 78%. Moreover, the residual activity amounted to 51% in assay [7]; 81% in assay [20]; 41% in assay [8]; 90% in [11]; 91% in assay [12]; 80% in [13]. The residual activity amounted to 94% in [14]; 63% in assay [15]; 72% in assay [16]; 30% in [17]; 86% in [18]; 26% in assay [19].
As to `O=C(c1ccccc1)c1ccc(N2CCOCC2)cc1O`, the residual activity in assay [1] came to 94%; in assay [2], 96%; in [3], 78%; in assay [4], 85%; in assay [5], 72%; in assay [6], 90%. Further, the residual activity came out at 89% in assay [7]; 73% in assay [9]; 89% in assay [10]; 93% in assay [11]; 93% in [12]; 83% in assay [13]. Besides, the residual activity in [14] came out at 80%; in [15] it was 90%; in [16], 85%; in assay [17], 65%; in [18], 85%; in [19] it was 60%.
For `O=C1Nc2ccc(Cl)cc2/C1=C/c1cc(Cl)c(O)c(Cl)c1`, the residual activity in [1] stood at 53%; in [2], 74%; in [3] it was 51%; in assay [4], 81%; in assay [5], 23%; in assay [6], 76%. The residual activity in assay [7] was 70%; in assay [9] it was 67%; in [10] it was 71%; in assay [11], 61%; in assay [12], 69%; in assay [13], 35%. Further, the residual activity in [14] is 99%; in assay [15], 49%; in assay [16] it was 60%; in assay [17], 46%; in assay [18], 35%; in [19], 35%.
On to `Nc1ncnc2c1c(-c1ccc(Oc3ccccc3)cc1)cn2C1CCCC1`, for which the residual activity in assay [1] was -1%; in [2], -3%; in assay [3] it was 2%; in assay [4], 0%; in [5], 1%; in assay [6], 76%. Besides, the residual activity was found to be 66% in assay [7]; 106% in assay [20]; 93% in assay [8]; 82% in assay [9]; 77% in assay [10]; 84% in [11]. The residual activity in assay [12] was found to be 74%; in [13], 54%; in assay [14], 48%; in assay [15], 24%; in assay [16], 72%; in assay [17], 31%. In addition, the residual activity in assay [18] worked out at 93%; in assay [19] it was 82%.
Turning to `CCCCc1c(-c2ccc(OC)cc2)[nH]c2nccnc12`, the residual activity in [1] was 63%; in assay [2], 63%; in [3], 82%; in assay [4], 37%; in [5], 11%; in assay [20] it was 117%. In addition, the residual activity in assay [8] turned out to be 105%; in assay [9], 89%; in [10], 109%; in assay [11], 109%; in assay [12], 78%; in assay [13] it was 76%. In addition, the residual activity in assay [14] came to 140%; in assay [15] it was 112%; in assay [16], 74%; in assay [17], 75%; in [18], 104%.
As to `O=C1NC(=O)C(c2c[nH]c3ccccc23)=C1c1c[nH]c2ccccc12`, the residual activity in assay [1] is 37%; in assay [3], 41%; in assay [4], 82%; in assay [5], 32%; in assay [7] it was 61%; in [9] it was 98%. The residual activity is 79% in assay [10]; 81% in [12]; 37% in assay [13]; 34% in assay [14]; 7% in [15]; 80% in assay [16]. In addition, the residual activity in [17] was 27%; in [19], 41%.
Regarding `COc1ccc(-c2cnc3c(-c4ccsc4)cnn3c2)cc1`, the residual activity in assay [1] amounted to 123%; in [2] it was 93%; in assay [3], 91%; in assay [4] it was 98%; in [5], 95%; in assay [6], 84%. For the same molecule, the residual activity in assay [7] turned out to be 91%; in assay [9], 91%; in assay [12] it was 91%; in [13], 95%; in assay [16] it was 80%; in assay [17] it was 87%. Further, the figures for the residual activity in assay [18] and in [19] were 89% and 76%, respectively.
For `NCCNc1ncc(C(N)=O)c(Nc2cccc(C(F)(F)F)c2)n1`, the residual activity was 37% in assay [1]; 82% in assay [2]; 29% in assay [3]; 27% in assay [4]; 3% in [5]; 72% in assay [6]. The residual activity in assay [7] came to 40%; in [8], 43%; in assay [10], 49%; in assay [11], 72%; in [12], 72%; in [13], 30%. In addition, the results for the residual activity in assay [14] and in assay [15] were 73% and 25%, respectively.
With `CC(C)c1nn(-c2c(Cl)cccc2Cl)c2nc(Cc3ccc(OCCO)cc3)[nH]c(=O)c12`, the residual activity in assay [1] turned out to be 85%; in [3], 88%; in assay [4], 81%; in [5], 36%; in assay [6], 94%; in assay [7], 73%. The residual activity in [8] amounted to 89%; in [9] it was 80%; in [10], 89%; in assay [11], 91%; in assay [12] it was 80%; in assay [13], 47%. Besides, the residual activity in assay [14] was found to be 82%; in assay [16], 65%; in assay [17] it was 67%; in [18], 97%; in assay [19] it was 93%.
With `CCCC(=O)Oc1ccc2[nH]c(C(=O)c3cc4ccccc4[nH]3)cc2c1`, the residual activity in assay [1] is 73%; in assay [2], 80%; in [3] it was 76%; in assay [4], 61%; in [5] it was 31%; in assay [6] it was 77%. For the same molecule, the residual activity came to 80% in assay [7]; 100% in [20]; 104% in assay [8]; 75% in assay [9]; 87% in assay [10]; 94% in assay [11]. Moreover, the residual activity in assay [12] is 80%; in assay [13] it was 84%; in assay [14], 93%; in assay [15], 100%; in assay [16], 88%; in [17], 87%. In addition, the residual activity in assay [18] and in assay [19] was 82% each time.
